Measurements: PubChem BioAssay (NCI)
Compounds without any hit were thinned out: in the full panel of roughly 83,000, 20% have a hit.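 Note: values are percent growth. 100 is the growth of untreated cells, values between 100 and 0 indicate rising inhibition; between -100 and 0 indicates cell death.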 Unmarked numbers belong to inactive results. Active and inactive are the calls of the source.

System: T-47D breast
Assay: NCI-60 one-dose screen, 48 h (100 = growth as untreated, 0 = no growth, -100 = all killed)
Conditions: 10 µM unless noted
Experimental: Growth inhibition of the T-47D human tumor cell line is measured as a screen for anti-cancer activity. Cells are grown in 96 well plates and exposed to the test compound for 48 hours. Compounds are tested at a single concentration, which is 10^-5 M for most compounds. The reported endpoint is percent growth (GI% or GIPRCNT), where numbers from 0 - 100% represent growth inhibition, and numbers from -100% - 0 represent cell death. For example, a value of 40 represents 60% growth inhibition. A value of 0 means no net growth occurred over the course of the experiment. A value of -40 indicates 40% of cells at the beginning of the experiment died by the end of the experiment. A value of -100 means all cells are dead at the end of the experiment.
NCI-60 Human Tumor Cell Lines Screen was performed using the standard one-dose NCI protocol, which is described in more detail at https://dtp.cancer.gov/discovery_development/nci-60/default.htm.
Compounds with GIPRCNT values below 10 were considered active. Activity score was based on GIPRCNT using the following formula: […]
Score is 0 for GIPRCNT values of 100 or above, 50 for GIPRCNT values of 0, and 100 for GIPRCNT values of -100.

Compound | growth
C=C(C)[C@@H]1CC[C@]2(C(=O)NCC#CCN3CCN(C)CC3)CC[C@]3(C)[C@H](CC[C@@H]4[C@@](C)(CCC#N)[C@H](C(=C)C)CC[C@]43C)[C@@H]12 | 34.9%
CCOC(=O)C1=NN(c2ccccc2)C(=O)/C1=C\N1C(=O)CC(=O)NC1=S | 85.9%
Cc1nnc(-n2c(O)cc(=O)n(-c3ccccc3)c2=S)nc1/C=C/c1ccc(N(C)C)cc1 | 38%
C/C(=N/O)c1ccc(F)cc1 | 91.4%
COc1ccc(Cc2cc(-c3ccccc3)nn(Cc3ccccc3)c2=O)cc1OC | 7.51% (active)
C=CC(=O)NCc1ccc(Nc2nccc(-c3ccc(N4CCCC4)c(C#N)c3)n2)cc1 | 71%
CN(C)c1ccc(Nc2cc(-c3cccc(OC(F)(F)F)c3)nc3ccc(N4CCCC4)cc23)cc1 | 70.5%
Cn1cc(-c2nc(-c3c[nH]c4ccncc34)cs2)c2ccccc21 | 12.4%
COc1ccc(OC)c(-c2c(C#N)c(-c3cccs3)nc3c2c(-c2ccccc2)nn3-c2ccccc2)c1 | 94.3%
N#Cc1c(-c2ccc(Cl)cc2)nc(SCC(=O)NC2=NN=C(c3ccccc3)CS2)[nH]c1=O | 41.4%
CC1=C(CCC(C)N(C)Cc2ccc(OCCCN3CCCC3)cc2)C(C)(C)CCC1 (stereo not given) | -43.1% (active)
Cc1cc(Cl)ccc1NC(=O)c1cc2ccccc2cc1O | 12.6%
Fc1cccc(CNc2c3ccccc3nc3ccccc23)c1F | 68.3%
O=C(c1ccccc1)C1C(=O)N2C(=S)N(c3ccccc3)C(=O)C2C1c1ccc(Cl)cc1 (stereo not given) | 83.1%
Cn1c(-c2ccc(Br)cc2)c(O)c(=O)c2c(F)cccc21 | 57.7%
Cc1nnc(NC(=O)c2nc(S(=O)(=O)Cc3ccc(F)cc3)ncc2Cl)s1 | 38.5%
C#CCn1cnc2c(Nc3cccc(NC(=O)C=C)c3)ncnc21 | 72%
OCCCC1CCN(C(Cc2ccccc2)c2ccccc2)CC1 (stereo not given) | 56.9%
CC1=NN(c2nc(SCC(=O)Nc3nc4ccc(C)cc4s3)nc(-c3ccccc3)c2C#N)C(=O)C1 | 91.3%
Cc1ccc2c(n1)C(=O)c1[nH]c3ccccc3c1C2=O | 23.2%

Compound | growth
O=C(Nc1ccc(NC(=O)c2cc(=O)[nH]c3ccccc23)cc1)Nc1cccc(C(F)(F)F)c1 | 58.1%
COc1ccc(C(c2cc(OC)c(OC)c(OC)c2)N2CCN(c3ccccc3)CC2)cc1 (stereo not given) | 81.8%
O=C(CSc1nc2sc3c(c2c(=O)n1-c1ccccc1)CCCCC3)N/N=C/c1ccc(F)cc1 | 16.9%
NC(=O)CCC(C(=O)O)N1C(=O)c2ccc(O)cc2C1=O (stereo not given) | 102%
COC(=O)c1ccc2c(c1)C(=O)c1c-2n(CCCN)c(=O)c2cc([N+](=O)[O-])ccc12 | -80.3% (active)
CS(=O)(=O)c1cccc(-c2c(-c3cccc(OS(N)(=O)=O)c3)nc3sccn23)c1 | 79.3%
COc1ccc2c(c1)c(-c1noc(C(=O)c3cn(C)c4ccc(Br)cc34)n1)cn2C | 90%
O=C1/C(=C/c2ccc(Cl)cc2)COc2ccc(O)c(O)c21 | -14.8% (active)
O=C1c2cccnc2C(=O)c2c1c(C(=O)NCCn1ccnc1)c1ccccn21 | 24.2%
COc1cc(CNC(=O)CCCC/C=C/C(C)C)ccc1OCc1nnc(Nc2ccc([N+](=O)[O-])cc2)o1 | 48.6%
CCC(C)N(c1ccc(Cl)cc1)c1nc(-c2ccc(Br)cc2)cs1 (stereo not given) | 78.7%
Cc1cc2c(O)c(-c3cccc(Cl)c3)c3sc(=O)oc3c2cc1C | 14.8%
O=C(CSc1nc(-c2ccccc2)[nH]c1S(=O)(=O)c1ccccc1)NC1CC1 | 46.3%
N#Cc1c(-c2ccc(Cl)cc2)nc(NN=Cc2cccc(O)c2)nc1N1CCOCC1 | 64.6%
COc1ccccc1NC(=O)Cn1cc(CN2CCN(c3ccnc4cc(Cl)ccc34)CC2)nn1 | 81.7%
CN1CCN(c2ccc(NC(=O)c3nc4ccc5[nH]ncc5c4c4c3CCCC4)cc2C(F)(F)F)CC1 | 66.5%
CC1=Nc2cnc(Nc3ccc(OCCN4CCCCC4)cc3)nc2Nc2ccccc21 | 66.4%
O=C(Cn1cc(CN2C(=O)c3ccccc3S2(=O)=O)nn1)Nc1nc2ccccc2s1 | 88.1%
O=C(OCc1ccc2cccc(O)c2n1)N1CCN(C(=O)c2cc3cc(F)ccc3[nH]2)CC1 | -68.3% (active)
CCN(CC)CCCN1C(=O)c2c(c(C)c3c(oc4cc(O)ccc43)c2C)C1=O | 97.7%
